From PubChem BioAssay
PLK1 PBD block: qHTS for Inhibitors of PLK1-PDB (polo-like kinase 1 - polo-box domain): Primary Screen | Serine/threonine-protein kinase PLK1 (Homo sapiens), P53350 | Potency, µM, for the others: max response, negative = inhibition, usual class: inhibitors | 2.8% of 360,000 active | Plk1 PBD binding of FITC phosphopeptide, fluorescence polarization; also: series mostly up to about 57 µM; % is scaled to controls: 0 for no effect and ±100 for the full control effect; nearly all actives have a fitted effect of over 65% in size
Target sequence (P53350 whole entry, looked up, the tested form may be a part): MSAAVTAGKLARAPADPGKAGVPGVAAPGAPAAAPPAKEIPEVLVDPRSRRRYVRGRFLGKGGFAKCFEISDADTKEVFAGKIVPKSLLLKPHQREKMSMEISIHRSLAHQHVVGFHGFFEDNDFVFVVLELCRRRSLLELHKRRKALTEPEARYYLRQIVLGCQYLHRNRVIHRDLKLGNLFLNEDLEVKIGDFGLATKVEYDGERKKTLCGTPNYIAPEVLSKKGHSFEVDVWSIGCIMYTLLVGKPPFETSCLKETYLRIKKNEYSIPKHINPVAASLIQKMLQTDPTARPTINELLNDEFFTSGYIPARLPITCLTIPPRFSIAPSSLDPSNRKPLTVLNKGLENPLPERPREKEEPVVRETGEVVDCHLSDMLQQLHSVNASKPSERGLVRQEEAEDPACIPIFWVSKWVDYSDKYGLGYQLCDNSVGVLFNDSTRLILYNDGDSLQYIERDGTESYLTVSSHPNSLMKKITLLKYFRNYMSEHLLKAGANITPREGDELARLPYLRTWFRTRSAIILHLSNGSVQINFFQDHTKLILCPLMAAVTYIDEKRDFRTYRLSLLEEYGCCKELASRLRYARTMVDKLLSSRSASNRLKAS
HP1b chromo inh: HTS for Inhibitors of HP1-beta Chromodomain Interactions with Methylated Histone Tails; AlphaScreen HP1-beta / biotin-H3K9me3 peptide binding; Potency, µM (highest dose often 114 µM), inactives show at the highest dose activity change, negative = inhibition, usual class: inhibitors; 0.56% of 390,000 active; also: nearly all actives have a fitted effect of over 70% in size
Target sequence (P83916 whole entry, looked up): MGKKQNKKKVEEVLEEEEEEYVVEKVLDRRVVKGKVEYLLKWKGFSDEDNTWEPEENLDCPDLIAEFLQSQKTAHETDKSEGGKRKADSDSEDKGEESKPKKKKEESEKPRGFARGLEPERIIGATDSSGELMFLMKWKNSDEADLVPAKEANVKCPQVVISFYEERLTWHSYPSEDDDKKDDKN
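Compound inhibition of the preformed complex between 50 nM HP1-beta and 50 nM biotinylated H3K9me3 peptide was read by AlphaScreen. Buffer was PBS pH 7.4 with 0.01% Tween-20. Incubations ran 30 min at room temperature, with 10 ug/mL donor/acceptor beads.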
BAZ2B inh: qHTS Assay for Inhibitors of BAZ2B | Bromodomain adjacent to zinc finger domain protein 2B (Homo sapiens), Q9UIF8 | AlphaScreen BAZ2B-H3K14Ac peptide displacement | Potency, µM (series often up to 114 µM), for inactives: at the top dose activity change, negative = inhibition, most hits filed as inhibitors | 4.4% of 360,000 active | AID 504333, 2011; also: % is scaled to controls: 0 for no effect and ±100 for the full control effect; nearly all actives have a fitted effect of over 60% in size
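AlphaScreen displacement of biotin-H3(5-23)K14Ac peptide (50 nM final) from BAZ2B (50 nM final) in PBS pH 7.4, 0.01% Tween-20; complex preformed 30 min RT, then compounds (top 110 uM) 30 min RT, beads 20 min dark.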
G9a inh: qHTS Assay for Inhibitors of Histone Lysine Methyltransferase G9a; G9a H3K9 monomethylation, AlphaScreen, 2 h; Potency, µM (titrated, usually from 102 µM), for the others: top-dose activity, negative = inhibition, hits mostly inhibitors; AID 504332, 2011; 8.8% of 350,000 active; also: % is scaled to controls: 0 for no effect and ±100 for the full control effect; nearly all actives have a fitted effect of over 75% in size
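AlphaScreen detection with an anti-monomethyl H3K9 antibody quantified product after a 2 h room-temperature reaction containing 500 nM biotinylated H3K9 peptide, 20 µM SAM and 20 nM enzyme, which had been preincubated 15 min with compound.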
JMJD2A Tudor: qHTS Assay for Inhibitors of JMJD2A-Tudor Domain | AID 504339, 2011 | Lysine-specific demethylase 4A (Homo sapiens), O75164 | 4.4% of 390,000 active | AlphaScreen JMJD2A-Tudor / H3K4me3 peptide binding | Potency, µM (doses to about 114 µM), for inactives: at the top dose activity change, negative = inhibition, most hits filed as inhibitors; also: % is scaled to controls: 0 for no effect and ±100 for the full control effect; nearly all actives have a fitted effect of over 50% in size
Sfp PPTase inh: qHTS Assay for Inhibitors of Bacillus subtilis Sfp phosphopantetheinyl transferase (PPTase); 4'-phosphopantetheinyl transferase ffp (Bacillus subtilis), Q9F4F7; Biochemical Sfp PPTase activity, qHTS; Potency, µM, for inactives: largest response in the series, negative = inhibition, actives largely listed as inhibitors; 3.5% of 310,000 active; AID 1490, 2009;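 also: the enzyme is Sfp with the accession as filed and its product quenches rhodamine fluorescence; 0% = enzyme reaction without inhibitor and -100% = no enzyme wells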
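Step 1, compound plus 15 nM Sfp-PPTase, 15 min, room temperature. Step 2, add rhodamine-CoA (5 uM) and BHQ-2-YbbR (12.5 uM). Step 3, read 525/598 nm fluorescence at 0 and 30 min.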
Starred values were filed as active, the others as inactive; ? = inconclusive; . = no result shown; ! = a repeat was not active; [ ] = another dose, or the depositor's remark. Shown are actives, neighbours in structure and some others; about 12% of the full set was active somewhere. Calls follow the shape of the dose curve; as a rule, active = well fitted curve in the direction sought with a large enough effect; inconclusive = small, poorly fitted or top-dose-only effect, or another doubt; inactive = no such curve, though single readings can be large; an effect the other way counts as inactive or inconclusive. Potency is read from the fitted curve at half-maximal effect.

SMILES | PLK1 PBD block | HP1b chromo inh | BAZ2B inh | G9a inh | JMJD2A Tudor | Sfp PPTase inh
COc1ccc(-c2coc3cc(O)cc(O)c3c2=O)cc1 | -19.5% | 9.0% | -24.5% | -2.7% | -20.1% | 50.1µM*!
C[C@@H](N)C(=O)NC[C@H]1O[C@@H](n2cnc3c(N)ncnc32)[C@H](O)[C@@H]1O | -3.9% | 27.1% | . | . | -5.5% | .
CC(=O)C1=C(O)C(=O)N(c2ccc(O)cc2)C1c1ccccc1[N+](=O)[O-] (stereo not given) | -19.9% | -3.1% | -27.9% | 14.1µM* | -7.5% | 35.5µM*
CC(=O)N1c2ccc(S(=O)(=O)N3CCCCC3)cc2CC1C(=O)NCc1ccc(N(C)C)cc1 (stereo not given) | 21.2µM* | -14.2% | -33.6% | 39.8µM* | 28.2µM* | 0.5%
CC(C)(C)NC(=O)CN(C(=O)CS(=O)CC(=O)Nc1ccc(F)cc1)c1ccc2c(c1)OCCO2 (stereo not given) | -0.4% | 30.4% | -0.3% | -25.7% | 0.0% | 7.4%
Cc1ccc(-c2nc3ncccc3o2)cc1NC(=O)c1ccc(-c2cccc(Cl)c2C)o1 | . | 16.7% | 2.9% | 1.1%[59 µM] | -13.7% | .
COc1ccc2nc(C)cc(N/N=C/c3ccc(F)cc3)c2c1 | -11.7% | 9.9% | -28.0% | ? | -28.1% | 44.7µM*
COc1ccc(Nc2nc(N)nc(N)c2S(=O)(=O)c2ccccc2)cc1 | . | 23.8% | -29.0% | -15.4%[59 µM] | -29.1% | .
CCCCn1nc(-c2ccccc2)c2nc3ccccc3nc21 | . | . | 124.5% | . | . | -6.7%
Cc1oc(C(=O)O)cc1COc1cccc2ccccc12 | -12.2% | -3.5% | -31.3% | ? | -24.3% | 15.2%
CCN1CCN(c2ccc(S(=O)(=O)N3CCOCC3)cc2N)CC1 | -2.3% | 24.0% | . | . | 0.0% | .
Cc1nc2ccn(Cc3ccccc3)c(=O)c2cc1C(=O)N1CCN(c2ccccc2)CC1 | -12.8% | 13.7% | ? | 24.4% | -19.1% | 1.9%
Cc1ccccc1C(C)NC(=O)COC(=O)Cn1cc(C(F)(F)F)ccc1=O (stereo not given) | -6.8% | 24.4% | -3.1% | 1.6%[12.7 µM] | -12.1% | .
N#CCCn1c(=O)c(-c2cc(F)cc(F)c2)nc2cnc(Oc3cccc(Cl)c3)nc21 | . | . | . | -3.2%[12.7 µM] | . | -0.1%
C#CCOCCOCCOCCNc1nc(N2CCN(C(=O)[C@H]([C@@H](C)CC)n3cc([C@@H](N)CC(C)C)nn3)CC2)nc(N2CCN(C(=O)[C@H](CCCCN)n3cc([C@@H](N)CC(C)C)nn3)CC2)n1 | -4.9% | 6.4% | ? | -115.1%[59 µM] | 56.2µM* | 1.8%
CCc1ccc2nc(N(CCN(CC)CC)C(=O)c3cccs3)sc2c1 | . | 43.0% | -8.2% | -29.6%[59 µM] | -26.1% | .
COc1ccc(/C=N/NC(=O)c2ccccc2)cc1CN1CCN(c2ccc(F)cc2)CC1 | -11.5% | 0.8% | -5.0% | 26.4%[12.7 µM] | -16.2% | 14.7%
c1ccc(CN2CCC3(CC2)Nc2ccccc2S3)cc1 | -15.2% | -11.2% | ? | -40.2%[59 µM] | ? | 79.4µM*
O=C(NCc1ccc(F)cc1)C1CCN(c2cnccn2)CC1 | ? | -13.8% | -2.7% | . | 25.1µM* | -1.2%
COc1ccc(N2CCN(CC(O)COc3ccc(C)cc3C)CC2)cc1 (stereo not given) | -9.4% | ? | 39.8µM* | 39.8µM* | 44.7µM* | -4.1%
COc1ccc(OCC(=O)NNC(=S)NC(=O)c2ccc([N+](=O)[O-])cc2)cc1 | 23.8µM* | -16.5% | -15.6% | 1.12µM* | -24.7% | 31.6µM*
CC(C)n1cnc2cc(NCc3nc4ccccc4n3C)ccc21 | -0.5% | 9.8% | ? | 44.7µM* | ? | -3.0%
COC(CN1C(=O)C(=O)/C(=C(/O)c2ccccc2)C1c1ccccn1)OC (stereo not given) | -1.0% | 30.7% | -36.0% | 50.1µM* | -1.3% | 2.9%
COc1ccc(C(c2nnnn2Cc2ccccc2)N2CCN(C(=O)c3ccco3)CC2)cc1 (stereo not given) | -17.5% | 27.1% | -33.8% | 56.2µM* | -2.7%[11.4 µM] | 4.3%
COc1cccc(N2CCN(c3ncnc4c3c(-c3ccccc3)cn4-c3ccc(F)cc3)CC2)c1 | . | 16.0% | -3.0% | -3.3%[59 µM] | -29.4% | .
SMILES | PLK1 PBD block | HP1b chromo inh | BAZ2B inh | G9a inh | JMJD2A Tudor | Sfp PPTase inh
O=C1c2cccc3c([N+](=O)[O-])ccc(c23)C(=O)N1c1ccccn1 | ? | -29.7% | ? | 70.8µM* | 0.8%[11.4 µM] | 8.8%
COCCSc1ccccc1C(=O)Nc1cccnc1 | -5.0% | 23.4% | -3.1% | 1.58µM* | 0.6% | ?
COc1ccc(-c2nc(-c3ccccc3)ncc2S(C)(=O)=O)cc1 | 26.7µM* | 6.7% | -3.8% | 16.9%[12.7 µM] | ? | 7.9%
Cc1ccc(-n2ncc3c(Nc4ccc5c(c4)OCCO5)ncnc32)cc1C | . | 36.2% | -1.7% | -22.5%[59 µM] | -26.0% | .
O=C(N/N=C/c1cccc([N+](=O)[O-])c1)c1nc2ccccc2c(=O)[nH]1 | 3.1% | 14.6% | -20.0% | -45.5% | -2.7% | 11.3%
O=C(COC(=O)c1cc(Cl)ccc1O)NCC1CCCO1 (stereo not given) | 1.2% | 36.7% | 10.6% | -30.1% | -10.5% | .
CCCCCCOc1ccc(C(=O)NCCCn2ccnc2)cc1 | -6.8% | 1.1% | -38.7% | -39.0% | -34.1% | 15.9%
CCN(CC)c1ccc(C=Nc2ccccc2)c(O)c1 | -10.4% | ? | -38.1% | ? | -34.8% | -29.2%
O=C(Cn1cc(SCc2ccc(F)cc2)c2ccccc21)N1CCCCCC1 | . | 64.1% | -0.9% | 6.0%[59 µM] | 0.4% | .
C[C@@H](CCc1ccc(O)cc1)NCCc1ccc(O)c(O)c1 | . | . | . | 0.6%[21.5 µM] | . | 56.2µM*!
Fc1ccccc1-c1csc(=Nc2cccnc2)n1CC1CCCO1 (stereo not given) | -19.4% | -15.9% | ? | -45.6%[59 µM] | ? | -84.9%
COC(=O)[C@@]1(Cc2ccc(OC)cc2)[C@H]2c3cc(C(=O)N(C)C)[nH]c3C[C@H]2CN1C(=O)c1ccccc1 | -1.6% | 13.1% | 56.2µM* | 50.1µM* | -29.8% | -15.8%
CN1CCN(/N=C/c2cccc(Cl)c2Cl)CC1 | 2.2% | -15.6% | ? | 39.8µM* | ? | 3.1%
O=[N+]([O-])c1ccccc1OCC(O)CN1CCN(CC(O)COc2ccccc2[N+](=O)[O-])CC1 (stereo not given) | 7.9% | 18.1% | 4.8% | . | -12.0% | 11.8%
O=C(NC(=S)Nc1ccc(NC(=O)c2ccco2)cc1)c1ccccc1 | -16.9% | -9.5% | -0.4% | ? | 35.5µM* | -20.6%
Cc1ccc(NC(=O)CCCCCN2C(=O)[C@@H]3Cc4ccccc4CN3C2=O)c(Cl)c1 | -7.6% | 34.0% | 0.8% | 10.6%[0.0925 µM] | -6.9% | 16.0%
COc1ccc(NC(=O)c2ccccc2F)cc1Cl | -6.4% | 31.8% | 56.2µM* | 20.5% | -8.9% | 5.4%
O=C(COc1ccc2ccccc2c1)N/N=C/c1ccccn1 | 18.9µM* | ? | 9.2% | 17.1%[0.501 µM] | ? | ?
